From PubChem BioAssay (NCATS) come the findings set out here.

The target of test [1] is Peroxisome proliferator-activated receptor delta (Homo sapiens) (UniProt Q03181). Kind of test: qHTS assay for small molecule antagonists of peroxisome proliferator-activated receptor delta signaling (AID 588535; active means well fitted inhibition curve with a large enough effect in the signal ratio, with a control signal flat, not every such curve was filed as active; the % refers to the signal ratio). The essentials:
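Reporter: UAS-bla under PPAR-delta response element, HEK293T host. Medium: 2% charcoal/dextran FBS. Dosing: titration, 18 hrs, 37 C. Detection: CCF4, 2 hrs RT, 405 ex/460 and 530 em.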

Test [2] has as its target Peroxisome proliferator-activated receptor gamma (Homo sapiens) (UniProt P37231). Kind of test: qHTS assay for small molecule agonists of peroxisome proliferator-activated receptor gamma signaling (AID 588536; active means well fitted curve in the direction sought with a large enough effect in the signal ratio, with a control signal flat, not every such curve was filed as active; the % refers to the signal ratio;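 further: 0% = DMSO basal wells and 100% = rosiglitazone at 2 µM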). In outline: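 Ratiometric blue/green fluorescence (405 nm excitation; 460 and 530 nm emission) from CCF4-loaded HEK293 reporter cells serves as signal. Exposure to test compounds lasts 16 h at 37 C in medium containing 1% charcoal/dextran-treated serum.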
Background: Quantitative high-throughput screening tests each substance at several concentrations.

Test [3] shares this target. Kind of test: qHTS assay for small molecule antagonists of peroxisome proliferator-activated receptor gamma signaling (AID 588537; active means well fitted inhibition curve with a large enough effect in the signal ratio, with a control signal flat, not every such curve was filed as active; the % refers to the signal ratio; further: potency means the concentration at half of the fitted maximal effect). In outline:
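We seeded GeneBLAzer HEK293 reporter cells at 3000 per well, allowed 6-6.5 h attachment at 37 C, then co-treated with test compound titrations and 50 nM rosiglitazone overnight (16 h). Inhibition was quantified from 460/530 nm emission ratios.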

Test [4] has as its target Vitamin D3 receptor (Homo sapiens) (UniProt P11473). Kind of test: qHTS assay for small molecule antagonists of vitamin D receptor signaling (AID 588541). Further: potency means the concentration at half of the fitted maximal effect. The essentials: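 VDR-UAS-bla HEK293T cells (2000/well, 2% charcoal-stripped FBS) were treated with titrated compounds plus 1-alpha,25-dihydroxyvitamin D3 (50 nM or 3 nM final) for 16 h at 37 C. CCF4 beta-lactamase fluorescence was read; Hill fits gave IC50.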

Test [5] has the same target. Kind of test: qHTS assay for small molecule agonists of vitamin D receptor signaling (AID 588543).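 Further: 0% = DMSO basal and 100% = reference agonist control.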 The essentials: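 Agonist-mode beta-lactamase reporter: HEK293T VDR-UAS-bla cells in charcoal-stripped 2% FBS, compound series 16 h 37 C, CCF4 2 h RT. EC50 from Hill fit, scaled against DMSO and 50 nM calcitriol control.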
Test [6] can be described thus: qHTS assay for small molecule agonists of retinoid X receptor alpha signaling (AID 588544). Conditions: HEK293T RXRa-UAS-bla, beta-lactamase reporter, 18 h; 530 nm emission.
The target in test [7] is Retinoic acid receptor RXR-alpha (Homo sapiens) (UniProt P19793). Described as above.
Test [8] addresses Thyroid hormone receptor beta (Homo sapiens) (UniProt P10828). In words: qHTS assay for small molecule agonists of thyroid hormone receptor beta signaling (AID 588545).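 Further: 0% = DMSO only and 100% = 10 nM T3.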 The essentials:
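TR-UAS-bla-GripTite HEK 293 cells in medium with 2% charcoal/dextran FBS, 0.1 mM NEAA and 1 mM sodium pyruvate were treated with titrated compounds for 18 hrs at 37 C. Beta-lactamase reporter was read with CCF4 dye (ex 405, em 460/530 nm); EC50 from Hill fits.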

The nature of test [9]: qHTS assay for small molecule antagonists of retinoid X receptor alpha signaling (AID 588546; active means well fitted inhibition curve with a large enough effect in the signal ratio, with a control signal flat, not every such curve was filed as active; the % refers to the signal ratio; further: potency means the concentration at half of the fitted maximal effect;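 on max response: cells stimulated with 9-cis-retinoic acid as agonist; on the % scale 0 is the no-effect control and ±100 the full control effect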). Conditions: HEK293T RXRa-UAS-bla, beta-lactamase ratio, antagonist mode; measured here: W530 green channel, cytotoxicity proxy. In outline:
(§1)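 Beta-lactamase reporter inhibition, read as CCF4 fluorescence ratio (ex 405, em 460/530 nm) after 2 h at RT. HEK293T UAS-bla cells, 2500/well, were stimulated with 9-cis-RA at 500 or 100 nM final alongside test compound for 18 h at 37 C.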

Test [10] has as its target Retinoic acid receptor RXR-alpha (Homo sapiens) (UniProt P19793). Described as above. Conditions: HEK293T RXRa-UAS-bla, beta-lactamase ratio, antagonist mode. In outline: as §1
The target of test [11] is Thyroid hormone receptor beta (Homo sapiens) (UniProt P10828). Kind of test: qHTS assay for small molecule antagonists of thyroid hormone receptor beta signaling (AID 588547; active means well fitted inhibition curve with a large enough effect in the signal ratio, with a control signal flat, not every such curve was filed as active; the % refers to the signal ratio;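 further: cells stimulated with 0.4 nM T3 agonist during compound exposure; series mostly up to about 77 µM; on the % scale 0 is the no-effect control and ±100 the full control effect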). Conditions: TR-UAS-bla HEK293, beta-lactamase ratio, antagonist mode, 18 h. In outline:
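TR-UAS-bla GripTite HEK293 cells in 2% charcoal/dextran FBS medium were preincubated 4 h at 37 C, given compound (0.59 nM to 92 uM) plus 0.4 nM T3 (final) for 18 h, then CCF4 for 2 h at RT; Hill fit gave IC50.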

Test [12] has as its target Voltage-gated inwardly rectifying potassium channel KCNH2 (Homo sapiens) (UniProt Q12809). In words: qHTS Assay for Small Molecule Inhibitors of the Human hERG Channel Activity (AID 588834; active means well fitted curve in the direction sought with a large enough effect; an effect the other way counts as inactive or inconclusive;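 further: lower thallium flux fluorescence means stronger hERG block; nearly all actives have a fitted effect of over 50% in size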; further: potency means the concentration at half of the fitted maximal effect). The essentials: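 Kinetic FDSS fluorescence; U2OS + hERG BacMam (~100 virus particles/cell); FluxOR Tl+ flux; ~10 min cpd; AC50 (Hill).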
For test [13], the target named is Luciferin 4-monooxygenase (Photinus pyralis) (UniProt P08659). Kind of test: Biochemical firefly luciferase enzyme assay for NPC (AID 624030; active means well fitted curve in the direction sought with a large enough effect; an effect the other way counts as inactive or inconclusive; further: nearly all actives have a fitted effect of over 70% in size; further: potency means the concentration at half of the fitted maximal effect). In outline: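 Counter-screen for direct inhibition of the luciferase enzyme by approved-drug library compounds, run at 10 nM enzyme in 50 mM Tris acetate (final). Luminescence was read within 5 min of enzyme-buffer addition and normalized to PTC124 versus DMSO (0%).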

The nature of test [14]: S16 Schwann cell PMP22 intronic element beta-lactamase assay (AID 624044).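 Further: 0% = DMSO and -100% = potassium clavulanate positive control; nearly all actives have a fitted effect of over 15% in size.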 In outline: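 Rat S16 Schwann cells with beta-Lac driven by a PMP22 intronic element, compound-treated 24 h at 37 °C. LiveBLAzer FRET B/G read: 460 nm normalized to potassium clavulanate vs DMSO; 535 nm FRET as viability; concentration-effect curves classified.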
Test [15] is described as follows: S16 Schwann cell viability assay (CellTiter-Glo assay) (AID 624031; active means well fitted curve in the direction sought with a large enough effect; an effect the other way counts as inactive or inconclusive;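 further: cellular ATP luminescence as a viability measure; series mostly up to about 58 µM; plate controls were DMSO-treated cells for no effect and cell-free wells for full effect; nearly all actives have a fitted effect of over 70% in size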). The essentials: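 Native S16 rat Schwann cells, 500-750 cells/well in DMEM with 10% FBS, dosed with compound after overnight culture and incubated 24h at 37 degree Celsius/5% CO2. Viability by CellTiter-Glo luminescence; % activity normalized to no-cell wells and DMSO-treated cells.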
(In general: Cellular ATP, detected with luciferase, serves as a proxy for viable cell number.)

Test [16] in a line: S16 Schwann cell PMP22 intronic element firefly luciferase assay (AID 624032; active means well fitted curve in the direction sought with a large enough effect; an effect the other way counts as inactive or inconclusive; further: nearly all actives have a fitted effect of over 30% in size; further: potency means the concentration at half of the fitted maximal effect). In outline: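 Rat S16 Schwann cells stably carrying a PMP22 intronic element-driven Fluc reporter were seeded overnight, then exposed to compounds for 24 h at 37 °C. Luminescence was normalized to PTC124 (positive control) and DMSO (0% activity).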

“And” between values parts separate entries of the source, which are not always exact repeats. Identical values can stand only once. Results filed as inconclusive are left out. Some structures have more than one record in an assay (separate samples or runs), and their calls can disagree. The source made the active and inactive calls. Unless noted, the call rests on the fitted dose curve.

Chain of Peroxisome proliferator-activated receptor delta (Homo sapiens) (Q03181 whole entry, looked up): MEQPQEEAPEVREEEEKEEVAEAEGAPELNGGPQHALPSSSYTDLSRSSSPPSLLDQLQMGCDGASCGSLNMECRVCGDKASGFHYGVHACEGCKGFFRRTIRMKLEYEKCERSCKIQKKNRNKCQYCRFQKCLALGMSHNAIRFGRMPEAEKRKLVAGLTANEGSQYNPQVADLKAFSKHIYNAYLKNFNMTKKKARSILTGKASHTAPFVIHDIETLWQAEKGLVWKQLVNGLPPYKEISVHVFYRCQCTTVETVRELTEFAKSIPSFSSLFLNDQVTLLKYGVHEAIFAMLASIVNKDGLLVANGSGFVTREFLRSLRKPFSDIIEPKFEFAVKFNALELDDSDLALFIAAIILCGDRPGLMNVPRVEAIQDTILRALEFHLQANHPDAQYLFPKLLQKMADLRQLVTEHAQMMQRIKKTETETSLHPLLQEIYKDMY
Chain of Luciferin 4-monooxygenase (Photinus pyralis) (P08659 whole entry, looked up): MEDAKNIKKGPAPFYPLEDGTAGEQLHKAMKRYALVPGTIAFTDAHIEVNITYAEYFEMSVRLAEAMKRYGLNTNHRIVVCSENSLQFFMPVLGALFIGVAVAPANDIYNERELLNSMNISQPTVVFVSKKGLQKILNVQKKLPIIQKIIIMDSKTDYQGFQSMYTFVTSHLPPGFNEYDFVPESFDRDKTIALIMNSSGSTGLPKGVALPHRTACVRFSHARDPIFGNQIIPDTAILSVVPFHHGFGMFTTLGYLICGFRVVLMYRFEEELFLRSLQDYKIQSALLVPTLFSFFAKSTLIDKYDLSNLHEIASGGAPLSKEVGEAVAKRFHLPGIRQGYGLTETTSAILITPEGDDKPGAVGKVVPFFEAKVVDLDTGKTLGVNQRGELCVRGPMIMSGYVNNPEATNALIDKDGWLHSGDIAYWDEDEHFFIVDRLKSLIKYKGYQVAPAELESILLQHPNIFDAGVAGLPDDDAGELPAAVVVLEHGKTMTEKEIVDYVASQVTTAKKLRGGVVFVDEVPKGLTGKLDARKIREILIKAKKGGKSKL
Chain of Peroxisome proliferator-activated receptor gamma (Homo sapiens) (P37231 whole entry, looked up): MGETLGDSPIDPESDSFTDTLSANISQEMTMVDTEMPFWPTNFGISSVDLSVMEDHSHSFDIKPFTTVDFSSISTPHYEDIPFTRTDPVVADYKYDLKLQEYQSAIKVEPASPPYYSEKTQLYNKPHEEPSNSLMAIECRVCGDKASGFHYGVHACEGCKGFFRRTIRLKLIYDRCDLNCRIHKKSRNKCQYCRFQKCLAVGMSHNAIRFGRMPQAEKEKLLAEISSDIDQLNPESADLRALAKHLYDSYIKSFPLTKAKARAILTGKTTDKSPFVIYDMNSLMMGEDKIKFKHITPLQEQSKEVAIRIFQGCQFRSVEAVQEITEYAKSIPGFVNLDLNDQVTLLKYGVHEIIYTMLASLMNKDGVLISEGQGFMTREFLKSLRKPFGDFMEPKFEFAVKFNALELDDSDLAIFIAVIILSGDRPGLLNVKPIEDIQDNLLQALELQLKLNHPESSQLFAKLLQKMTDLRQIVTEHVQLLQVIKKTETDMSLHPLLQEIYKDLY
Chain of Voltage-gated inwardly rectifying potassium channel KCNH2 (Homo sapiens) (Q12809 whole entry, looked up): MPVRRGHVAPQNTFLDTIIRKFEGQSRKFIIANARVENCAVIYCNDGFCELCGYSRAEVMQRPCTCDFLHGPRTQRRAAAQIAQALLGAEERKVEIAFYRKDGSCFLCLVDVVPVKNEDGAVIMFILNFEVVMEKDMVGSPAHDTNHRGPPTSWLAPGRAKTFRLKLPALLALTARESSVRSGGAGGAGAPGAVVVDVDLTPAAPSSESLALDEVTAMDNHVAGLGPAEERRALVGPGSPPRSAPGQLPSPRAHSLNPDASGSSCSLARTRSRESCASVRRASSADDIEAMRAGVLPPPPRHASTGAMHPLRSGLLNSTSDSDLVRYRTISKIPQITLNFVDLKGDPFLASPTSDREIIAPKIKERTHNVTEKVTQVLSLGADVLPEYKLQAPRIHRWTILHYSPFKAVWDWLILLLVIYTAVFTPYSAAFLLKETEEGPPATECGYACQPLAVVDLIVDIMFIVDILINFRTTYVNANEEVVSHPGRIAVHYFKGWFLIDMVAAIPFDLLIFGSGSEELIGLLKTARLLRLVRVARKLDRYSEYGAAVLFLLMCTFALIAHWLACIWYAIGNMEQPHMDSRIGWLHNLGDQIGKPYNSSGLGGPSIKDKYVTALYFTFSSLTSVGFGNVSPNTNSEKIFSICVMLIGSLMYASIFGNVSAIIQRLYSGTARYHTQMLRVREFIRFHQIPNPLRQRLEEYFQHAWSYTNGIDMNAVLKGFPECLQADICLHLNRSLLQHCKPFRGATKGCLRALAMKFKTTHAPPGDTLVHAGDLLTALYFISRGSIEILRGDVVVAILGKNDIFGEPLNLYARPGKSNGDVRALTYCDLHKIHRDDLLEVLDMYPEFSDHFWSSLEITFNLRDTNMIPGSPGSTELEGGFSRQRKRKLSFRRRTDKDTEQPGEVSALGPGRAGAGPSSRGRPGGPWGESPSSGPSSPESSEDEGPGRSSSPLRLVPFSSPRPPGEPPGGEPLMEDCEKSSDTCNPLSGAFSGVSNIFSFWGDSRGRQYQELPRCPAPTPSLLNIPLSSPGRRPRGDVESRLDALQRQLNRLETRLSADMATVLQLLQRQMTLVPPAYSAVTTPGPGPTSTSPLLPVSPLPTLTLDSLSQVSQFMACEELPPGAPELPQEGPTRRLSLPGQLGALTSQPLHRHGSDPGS
Chain of Thyroid hormone receptor beta (Homo sapiens) (P10828 whole entry, looked up): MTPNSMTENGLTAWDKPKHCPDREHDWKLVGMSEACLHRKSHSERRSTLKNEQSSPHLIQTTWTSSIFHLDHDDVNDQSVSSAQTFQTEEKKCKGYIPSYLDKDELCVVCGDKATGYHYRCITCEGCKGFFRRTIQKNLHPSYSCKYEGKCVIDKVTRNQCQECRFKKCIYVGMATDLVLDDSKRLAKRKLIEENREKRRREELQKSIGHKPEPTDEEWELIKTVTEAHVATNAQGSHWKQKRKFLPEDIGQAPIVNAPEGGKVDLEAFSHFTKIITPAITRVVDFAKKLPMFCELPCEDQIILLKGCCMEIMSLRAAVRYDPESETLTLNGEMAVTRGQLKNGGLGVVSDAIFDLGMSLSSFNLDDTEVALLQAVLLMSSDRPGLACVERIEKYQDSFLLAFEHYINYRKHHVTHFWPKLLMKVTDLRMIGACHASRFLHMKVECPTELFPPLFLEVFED
Chain of Retinoic acid receptor RXR-alpha (Homo sapiens) (P19793 whole entry, looked up): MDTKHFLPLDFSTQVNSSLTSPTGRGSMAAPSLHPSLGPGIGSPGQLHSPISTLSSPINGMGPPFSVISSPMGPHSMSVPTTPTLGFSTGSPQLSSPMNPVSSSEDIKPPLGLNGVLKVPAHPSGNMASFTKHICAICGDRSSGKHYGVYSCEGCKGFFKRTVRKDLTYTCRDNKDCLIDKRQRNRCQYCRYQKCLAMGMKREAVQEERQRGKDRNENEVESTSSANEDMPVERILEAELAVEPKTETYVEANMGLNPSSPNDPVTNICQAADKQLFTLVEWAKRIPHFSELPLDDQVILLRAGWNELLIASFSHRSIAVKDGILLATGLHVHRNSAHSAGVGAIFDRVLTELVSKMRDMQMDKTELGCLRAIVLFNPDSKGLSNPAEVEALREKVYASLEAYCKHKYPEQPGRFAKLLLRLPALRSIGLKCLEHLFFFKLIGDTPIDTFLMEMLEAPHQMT
Chain of Vitamin D3 receptor (Homo sapiens) (P11473 whole entry, looked up): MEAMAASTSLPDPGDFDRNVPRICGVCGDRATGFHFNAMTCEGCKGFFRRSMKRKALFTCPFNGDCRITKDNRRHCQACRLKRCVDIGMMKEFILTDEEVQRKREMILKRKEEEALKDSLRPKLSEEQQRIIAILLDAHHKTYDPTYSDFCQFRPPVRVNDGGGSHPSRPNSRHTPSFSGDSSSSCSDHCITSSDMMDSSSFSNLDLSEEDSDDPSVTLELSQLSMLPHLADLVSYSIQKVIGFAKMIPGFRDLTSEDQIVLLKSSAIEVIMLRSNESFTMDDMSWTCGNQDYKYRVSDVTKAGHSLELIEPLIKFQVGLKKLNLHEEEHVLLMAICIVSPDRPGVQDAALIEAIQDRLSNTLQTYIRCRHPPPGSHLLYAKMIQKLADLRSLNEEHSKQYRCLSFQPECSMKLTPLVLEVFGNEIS

As for `NCCNc1cccc2ccccc12`, the molecule was classed as inactive in test [1], in [2], in test [5], in test [7] and in test [8]. The Potency in [3] was 39.8 µM (active); in [4], “inactive and 31.6 µM (active)”; in [10] it was 44.7 µM (active). Moreover, the max response was 15.9% in test [6]; 2.26% and -22% in [9]; -21.1% (inactive) in test [10]. Also, the activity change % (negative = inhibition) in [11] was -5.49% (inactive). For the same molecule, the Potency result in test [12], in test [13] and in test [14] was “inactive” in each case.

As to `CCN1CCCC(OC(=O)C(c2ccccc2)c2ccccc2)C1` (centres undefined), the Potency in test [12] was 7.94 µM (active).

Turning to `OC[C@H]1O[C@@H]2O[C@H]3[C@H](O)[C@@H](O)[C@@H](O[C@H]4[C@H](O)[C@@H](O)[C@@H](O[C@H]5[C@H](O)[C@@H](O)[C@@H](O[C@H]6[C@H](O)[C@@H](O)[C@@H](O[C@H]7[C@H](O)[C@@H](O)[C@@H](O[C@H]8[C@H](O)[C@@H](O)[C@@H](O[C@H]1[C@H](O)[C@H]2O)O[C@@H]8CO)O[C@@H]7CO)O[C@@H]6CO)O[C@@H]5CO)O[C@@H]4CO)O[C@@H]3CO`, the max response in test [6] was 2.91%; in test [9], 2.41%; in test [10], 10.2% (inactive). Also, the molecule was classed as inactive in test [7] and in test [8]. For the same molecule, in test [11], the activity change % (negative = inhibition) was 2.69% (inactive). Further, the Potency result in [12], in [13], in test [15] and in test [16] was “inactive” in each case.

As for `O=[N+]([O-])c1ccc(/C=N\O)o1`, in test [12], the Potency entry is “inactive”.

As to `CCCCCCCCCCCCCCCC(=O)O`, the result in test [2], in [5], in [7] and in test [8] was inactive. For the same molecule, the Potency entry in test [4], in test [12], in [13], in test [15] and in test [14] was “inactive” throughout. The max response was -15.5% in test [6], -11.4% in test [9] and 0.179% (inactive) in test [10]. For the same molecule, in [11], the activity change % (negative = inhibition) is 13.6% (inactive).

Take `CC(=C(CCOC(=O)C(C)C)SSC(CCOC(=O)C(C)C)=C(C)N(C=O)Cc1cnc(C)nc1N)N(C=O)Cc1cnc(C)nc1N`: the Potency result in test [12] is “inactive”.

For `CCCN(CCC)S(=O)(=O)c1ccc(C(=O)O)cc1`, the molecule was called inactive in test [1], in [2], in test [5], in [7] and in test [8]. The Potency result in test [3], in [4], in test [12], in [13], in test [15] and in test [16] was “inactive” each time. Further, the max response in test [6] was -13.7% and -10.4%; in test [9], -8.2% and -10.3%; in test [10], 6.91% (inactive) and 7.89% (inactive). For the same molecule, the activity change % (negative = inhibition) in [11] is 8.08% (inactive) and 3.53% (inactive).

In the case of `CC1(COc2ccc(CC3SC(=O)NC3=O)cc2)CCCCC1` (centres undefined), the result in test [8] was inactive. Also, the max response in test [9] was 20.2%; in test [10], -22.1% (inactive). Also, the activity change % (negative = inhibition) in test [11] is -31.9% (inactive). Also, the Potency in test [13] is 16.1 µM (active). Further, the Potency entry in test [15], in [16] and in [14] was “inactive” each time.

For the molecule `O=C(Oc1cccc2cccnc12)c1ccccc1`, the Potency entry in test [12] was “inactive”.

Turning to `Oc1c(Cl)cc(Cl)c(Cl)c1Cc1c(O)c(Cl)cc(Cl)c1Cl`, the Potency entry in test [4], in test [12] and in [15] was “inactive” in each case. For the same molecule, in test [16], the Potency is 1.61 µM (active).
